Assay outcomes (PubChem)
Most compounds without a hit are left out; they make up all but 7.8% or so of the library.
HCV inhibitor = HCV inhibition. Huh7.5.1 HCVcc-Cre infection, luciferase reporter, 44 h. Potency, µM (highest dose often 41.8 µM), without a hit: at the top dose activity change, negative = inhibition, hits mostly inhibitors. AID 651820. 340,000 compounds, 3.4% hits; active = well fitted inhibition curve with a large enough effect; inconclusive = small, poorly fitted or top-dose-only effect, or another doubt; inactive = no such curve, though single readings can be large or run the other way; note: potency is the fitted concentration of half-maximal effect
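Antiviral activity was scored by luciferase reporter output from cells infected with HCVcc-Cre (~0.5 moi) in presence of compound, 44 h infection period, cells seeded 1,000/well 4 h prior.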
Marburg entry inh = blocks Marburg virus binding to or entry into cells; Marburg virus pseudotyped entry inhibition, cell reporter; 300,000 compounds, 1.8% hits; Potency, µM (doses to about 37.8 µM), without a hit: at the highest dose activity change, negative = inhibition, actives largely listed as inhibitors; calls by dose curve; tested in HEK293 cells; note: potency is the fitted concentration of half-maximal effect
VACV Venus inh = vaccinia inhibition (Venus reporter); Vaccinia virus Venus reporter expression, fluorescence; Potency, µM (highest dose often 36.5 µM), inactives show at the top dose activity change, negative = inhibition, usual class: inhibitors; 330,000 compounds, 0.46% hits; AID 720580; calls by dose curve; tested in A549 cells; note: potency is the fitted concentration of half-maximal effect; nearly all actives have a fitted effect of over 30% in size
Lassa entry inh = blocks Lassa virus binding to or entry into cells; Lassa virus pseudotype entry inhibition, cell reporter; Potency, µM (doses to about 37.9 µM), without a hit: at the top dose activity change, negative = inhibition, usual class: inhibitors; 300,000 compounds, 1.2% hits; calls by dose curve; tested in HEK293 cells; note: potency is the fitted concentration of half-maximal effect; nearly all actives have a fitted effect of over 50% in size
HCMV inh = human cytomegalovirus inhibition; AID 1259415; HFF cells, HCMV-luciferase reporter, 72 h; active compounds read low; 410,000 compounds, 4.5% hits; activity change, negative = inhibition, % at 57.5 µM; in the data active = activity change below about -60%; inconclusive = no clear call, values can overlap the other calls; inactive = above about -39%
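Steps: HFFs plated, 16 h 37C; compounds added; HCMV-luciferase added to MOI 1 PFU/cell; 72 h 37C; OneGlo reagent, 5 min room temperature; luminescence read, normalized to controls.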
VACV mCherry inh = inhibitors of vaccinia virus infection (mCherry reporter signal). Potency, µM (highest dose often 36.5 µM), for the others: at the highest dose activity change, negative = inhibition, actives largely listed as inhibitors. Vaccinia virus mCherry reporter infection, fluorescence. 310,000 compounds, 0.63% hits. AID 720579; calls by dose curve; tested in A549 cells; note: potency is the fitted concentration of half-maximal effect; nearly all actives have a fitted effect of over 35% in size
An asterisk follows results filed as active; i = inactive; ? = inconclusive; nt = no result given; ! = a repeat was not active; [ ] = remark or other dose. % is set by controls: 0 for no effect and ±100 for the full control effect.

SMILES | HCV inhibitor | Marburg entry inh | VACV Venus inh | Lassa entry inh | HCMV inh | VACV mCherry inh
COc1ccc(/C=C/C2=CCN(Cc3ccc(OC)cc3)CC2)cc1 | -22% | 4.5µM* | -16% | -16%[46.1 µM] | ? | -29%
Cc1cc(=O)[nH]c(N=N/C(=N/Nc2ccc(O)cc2)c2ccccc2)n1 | 6% | ? | -12% | 20µM* | 68 | -19%[1.46 µM]
CCCN1CCc2c(sc(NC(=O)CCS(=O)(=O)c3ccccc3)c2C(N)=O)C1 | -22% | 2% | -19% | 2% | -92* | -11%
Cc1ccc([N+](=O)[O-])cc1-c1ccc(/C=N/NC(=O)c2cc3c(ccc4ccccc43)o2)o1 | ? | 22% | -6% | 14% | -29 | nt
CCOC(=O)c1cc2c(=O)n3cccc(C)c3nc2n(CC(C)C)c1=NC(=O)c1ccco1 | ? | -11%[46.1 µM] | -8% | 3%[46.1 µM] | 8 | ?
COc1ccccc1-c1csc(C(NC(C)=O)c2ccccc2)n1 (centres undefined) | nt | nt | -16% | nt | -79* | i
Cc1nc2ccccc2n1CC(O)COc1ccc(Br)cc1 (centres undefined) | ? | ? | -11% | nt | -80* | -19%
C=CCN(CC=C)C(=O)c1ccc2nc(Cc3ccc(OC)c(OC)c3)oc2c1 | 11µM* | ? | -13% | ? | -62* | i
COc1ccc(NC(=O)Nc2cc(C)cc(C)c2)cn1 | -17% | 8%[46.1 µM] | -16% | 9%[46.1 µM] | -22 | i
Cc1ccc(OCC(=O)Nc2ccc(O)c(-c3nc4ccccc4o3)c2)cc1 | 6% | -3% | ? | ? | -76* | -19%
Cc1ccc(C)c(N2CCN(C(=O)C3CCCCN3S(=O)(=O)c3ccc(F)cc3)CC2)c1 (centres undefined) | ? | 10µM*! | -23% | -25% | -19 | -10%
Cc1cccc(NS(=O)(=O)c2ccc(C(=O)NCC3(N4CCCCC4)CCCCC3)cc2)c1C | ? | 11µM* | -28% | ? | -35 | -9%
Clc1ccc2[nH]c3c(NCCN4CCOCC4)ncnc3c2c1 | ? | -20% | -20% | ? | -10 | i
COc1ccc2c(c1)c(=O)c(C(=O)c1ccc(Cl)cc1)cn2CC(=O)Nc1ccc2c(c1)OCO2 | nt | -2%[46.1 µM] | 4% | -12%[46.1 µM] | -7 | 1%
COc1ccccc1OCC(=O)NCC(c1ccc(Cl)cc1)N1CCCCC1 (centres undefined) | nt | ? | -4% | -15%[46.1 µM] | -5 | -7%
COc1ccc(N(C)C(=O)C2CCN(S(=O)(=O)c3cccc4nonc34)CC2)c(OC)c1 | -21% | ? | -4% | ? | -61* | -20%
Cc1ccccc1Cn1c(=O)n(CCC(=O)NCc2ccco2)c(=O)c2sccc21 | nt | 0%[46.1 µM] | -5% | -2%[46.1 µM] | ? | -9%
COc1ccc(CC(=O)NCc2cccc(CNC(=O)Cc3ccc(OC)c(OC)c3)c2)cc1OC | -2% | nt | nt | nt | 17 | nt
CCN(CC)c1ccc(N=C2C(=O)Nc3ccccc32)cc1 | ? | ? | -26% | -26% | -96* | -29%
O=C1Nc2ccccc2NC(c2cccc(Br)c2)=C1N(C(=O)C(=O)c1cccs1)c1ccccc1 | nt | nt | nt | nt | -88* | nt
COc1ccccc1CCNC(=O)C(=O)NCC1OCCCN1S(=O)(=O)c1ccc(F)cc1C (centres undefined) | 10µM* | -20% | 16% | ? | -75* | -10%
Cc1noc(/C=C/N(C)C)c1S(=O)(=O)N1CCCC(C(=O)NCc2ccccc2Cl)C1 (centres undefined) | ? | -3% | nt | -9% | -98* | nt
COc1ccccc1/C=N/NC(=O)c1ccc(Br)cc1 | -5% | -21%[46.1 µM] | -15% | -14%[46.1 µM] | -4 | ?
CNCC(O)Cn1c2c(c3ccccc31)CCCC2 (centres undefined) | 10µM* | ? | nt | -26% | 0 | nt
O=C(CCCn1c(=O)c2cccn2c2ccc(F)cc21)NCCc1ccccc1 | nt | nt | -7% | -23%[46.1 µM] | ? | -7%
SMILES | HCV inhibitor | Marburg entry inh | VACV Venus inh | Lassa entry inh | HCMV inh | VACV mCherry inh
COc1ccc(N2CC(O)=C(c3nc(-c4ccccc4)cs3)C2=N)cc1 | -13% | nt | -6% | nt | -26 | -6%
CN(CCCNC(=O)c1cc2c(Cl)nc3ccccc3c2s1)Cc1ccccc1 | 13µM* | 10µM* | ? | ? | ? | -1%
COc1ccc(N/N=C(\C=N\O)C(=O)c2ccc(OC)cc2)cc1 | -16% | ? | ? | 2.8µM* | -11 | -23%
CCc1nc2c(OCc3ccc(S(C)(=O)=O)cc3)cccn2c1N(C)C(=O)c1ccccc1F | nt | nt | -18% | nt | -19 | 13%
COc1ccc(-c2nnc(SCc3cc(=O)c4cc(C)cc(C)c4[nH]3)n2C)cc1 | nt | nt | ? | -23%[46.1 µM] | -66* | ?
COC(=O)c1ccc([C@H]2CC(=O)O2)cc1 | 31% | nt | ? | nt | 39 | 11µM*
O=C1c2cccc(NCCCNCCO)c2C(=O)c2cccc(NCCCNCCO)c21 | ? | ? | ? | -16%[46.1 µM] | -98* | ?
Cc1c(C(C)C)c(=O)n(-c2ccc(S(=O)(=O)NC3CCCCC3)cc2)n1C | 5µM* | ? | -9% | ? | -89* | i
Cc1ccc2nc(N3CCOCC3)c(C=O)cc2c1 | ? | nt | nt | nt | 17 | nt
CCOc1ccc(CNS(=O)(=O)c2ccc(-c3coc(C)n3)cc2)cc1OC | nt | nt | -7% | -17%[46.1 µM] | -29 | -17%
COc1cccc(-n2c(-c3cccc(F)c3)nc3c(cnn3-c3ccc(C)cc3)c2=O)c1 | nt | ? | -14% | -2%[46.1 µM] | -28 | -5%
O=C(O)c1cnn(-c2ccccc2)c1C(F)(F)F | 20% | ? | -9% | 22% | -80* | -4%
Oc1c(Cl)cc(Cl)cc1/C=N/NC(=S)NC1CC2C=CC1C2 (centres undefined) | ? | ? | ? | ? | -68* | ?
CC1CCCCC1OCCNC(=O)c1ccco1 (centres undefined) | nt | 13%[46.1 µM] | nt | nt | nt | nt
CC(=O)c1ccc(NS(=O)(=O)c2ccc(N/C=C/C(=O)c3ccc(F)cc3)cc2)cc1 | 0% | nt | nt | nt | -3 | nt
COc1ccccc1/C=C/C(=O)NCCC1=CCCCC1 | -23% | ? | 1% | 7.9µM* | -18 | i
Cc1cc(C)cc(N(C(=O)c2nsc(Cl)c2Cl)C(C(=O)NC2CCCC2)c2ccc(O)cc2)c1 (centres undefined) | ? | ? | ? | ? | -71* | ?
CCCCS(=O)CC(CS(=O)CCCC)OC(=O)c1ccccc1 (centres undefined) | 6% | 18% | nt | -4% | 9 | nt
Cc1[nH]n2c(=O)cc(-c3ccc(Cl)cc3)nc2c1-c1ccccc1 | nt | 11µM* | ? | 2.5µM* | -107* | 8.9µM*
CCOC(=O)c1c(-c2ccc(F)cc2)csc1NC(=O)c1c(-c2ccccc2)noc1C | ? | 3.5µM* | 16% | 8.9µM* | -68* | ?
CCCCN(C)CCNC(=O)c1cn(C)c(=O)c2c1c1ccccc1n2C | -13% | 11µM* | -4% | -9%[46.1 µM] | 15 | i
